Assay results: PubChem BioAssay AID1159580 (chemical genetic matrix, 2015)
The campaign covered roughly 5,500 compounds. About 2,000 (36%) were called active. Roughly 18% stayed inconclusive and do not appear here. Rule as the data show it: active = normalized growth mostly below about 0.91 (no sharp cut-off); inconclusive = no clear call, values can overlap the other calls; inactive = mostly above about 0.92. Some of the results follow.

Assay: chemical genetic growth profiling, strain panel (AID 1159580);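 also: tested at 20 µM; growth read once vehicle control cultures reached saturation at 30 °C; 1 = growth at the plate median or of vehicle wells; lower values mean less growth of the strain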
Conditions: growth OD

Measured: normalized growth

CCCN(CCC)c1c([N+](=O)[O-])cc(C(F)(F)F)cc1[N+](=O)[O-]
inactive: S. cerevisiae deletion strains, locus YJR075W, strain HOC1, stronger effect = lower value 0.994 | S. cerevisiae deletion strains, locus YKL009W, strain mrt4, stronger effect = lower value 1.03 | S. cerevisiae deletion strains, locus YKL068W, stronger effect = lower value 1.01 | S. cerevisiae deletion strains, locus YKL085W, strain MDH1 (second series), stronger effect = lower value 1 | S. cerevisiae deletion strains, locus YKL085W, strain MDH1, stronger effect = lower value 1 | S. cerevisiae deletion strains, locus YKL160W, strain elf1, stronger effect = lower value 1 | S. cerevisiae deletion strains, locus YKL190W, strain CNB1, stronger effect = lower value 1.01 | S. cerevisiae deletion strains, locus YKR001C, strain vps1, stronger effect = lower value 1.03 | S. cerevisiae deletion strains, locus YKR026C, strain gcn3, stronger effect = lower value 0.97 | S. cerevisiae deletion strains, locus YKR091W, strain srl3, stronger effect = lower value 0.999 | S. cerevisiae deletion strains, locus YLL001W, strain dnm1, stronger effect = lower value 0.999 | S. cerevisiae deletion strains, locus YLL026W, stronger effect = lower value 0.999 | S. cerevisiae deletion strains, locus YLL041C, strain sdh2, stronger effect = lower value 1 | S. cerevisiae deletion strains, locus YLR027C, strain aat2, stronger effect = lower value 1.01 | S. cerevisiae deletion strains, locus YLR039C, strain RIC1, stronger effect = lower value 0.99 | S. cerevisiae deletion strains, locus YLR058C, strain SHM2, stronger effect = lower value 1 | S. cerevisiae deletion strains, locus YLR102C, strain apc9, stronger effect = lower value 1.01 | S. cerevisiae deletion strains, locus YLR113W, strain HOG1, stronger effect = lower value 1.02 | S. cerevisiae deletion strains, locus YLR221C, strain rsa3, stronger effect = lower value 1 | S. cerevisiae deletion strains, locus YLR258W, strain gsy2, stronger effect = lower value 0.984 | S. cerevisiae deletion strains, locus YLR262C, strain YPT6 (second series), stronger effect = lower value 0.989 | S. cerevisiae deletion strains, locus YLR262C, strain YPT6, stronger effect = lower value 1.04 | S. cerevisiae deletion strains, locus YLR268W, strain sec22, stronger effect = lower value 1.02 | S. cerevisiae deletion strains, locus YLR320W, strain mms22, stronger effect = lower value 1.01 | S. cerevisiae deletion strains, locus YLR330W, strain CHS5, stronger effect = lower value 1.02 | S. cerevisiae deletion strains, locus YLR342W, strain FKS1 (second series), stronger effect = lower value 1.04 | S. cerevisiae deletion strains, locus YLR342W, strain FKS1, stronger effect = lower value 1.04 | S. cerevisiae deletion strains, locus YLR357W, strain rsc2, stronger effect = lower value 1.13 | S. cerevisiae deletion strains, locus YLR370C, strain arc18, stronger effect = lower value 1 | S. cerevisiae deletion strains, locus YLR371W, strain rom2, stronger effect = lower value 1.02 | S. cerevisiae deletion strains, locus YLR384C, strain iki3, stronger effect = lower value 1.02 | S. cerevisiae deletion strains, locus YLR418C, strain cdc73, stronger effect = lower value 1 | S. cerevisiae deletion strains, locus YML016C, strain PPZ1, stronger effect = lower value 0.982 | S. cerevisiae deletion strains, locus YML032C, strain rad52, stronger effect = lower value 1.02 | S. cerevisiae deletion strains, locus YML120C, strain ndi1, stronger effect = lower value 0.985 | S. cerevisiae deletion strains, locus YML124C, strain tub3, stronger effect = lower value 1.02 | S. cerevisiae deletion strains, locus YMR058W, strain fet3, stronger effect = lower value 0.989 | S. cerevisiae deletion strains, locus YMR078C, strain ctf18, stronger effect = lower value 1.02 | S. cerevisiae deletion strains, locus YMR125W, strain sto1, stronger effect = lower value 1.01 | S. cerevisiae deletion strains, locus YMR129W, stronger effect = lower value 1.01 | S. cerevisiae deletion strains, locus YMR205C, strain PFK2, stronger effect = lower value 0.977 | S. cerevisiae deletion strains, locus YMR223W, strain ubp8, stronger effect = lower value 1.01 | S. cerevisiae deletion strains, locus YMR231W, strain pep5, stronger effect = lower value 1.01 | S. cerevisiae deletion strains, locus YMR263W, strain SAP30, stronger effect = lower value 0.984 | S. cerevisiae deletion strains, locus YMR307W, strain GAS1, stronger effect = lower value 0.973 | S. cerevisiae deletion strains, locus YNL067W, strain RPL9B, stronger effect = lower value 1.01 | S. cerevisiae deletion strains, locus YNL071W, strain lat1, stronger effect = lower value 1 | S. cerevisiae deletion strains, locus YNL128W, strain TEP1, stronger effect = lower value 1 | S. cerevisiae deletion strains, locus YNL153C, strain GIM3, stronger effect = lower value 0.995 | S. cerevisiae deletion strains, locus YNL183C, strain NPR1, stronger effect = lower value 0.915 | S. cerevisiae deletion strains, locus YNL209W, strain ssb2, stronger effect = lower value 1.02 | S. cerevisiae deletion strains, locus YNL233W, strain BNI4, stronger effect = lower value 0.981 | S. cerevisiae deletion strains, locus YNL248C, strain rpa49, stronger effect = lower value 1.04 | S. cerevisiae deletion strains, locus YNL250W, strain rad50, stronger effect = lower value 1.01 | S. cerevisiae deletion strains, locus YNL271C, strain bni1, stronger effect = lower value 1.01 | S. cerevisiae deletion strains, locus YNL298W, strain CLA4, stronger effect = lower value 1.02 | S. cerevisiae deletion strains, locus YNL307C, strain MCK1, stronger effect = lower value 1.01 | S. cerevisiae deletion strains, locus YNL322C, strain KRE1 (second series), stronger effect = lower value 1 | S. cerevisiae deletion strains, locus YNL322C, strain KRE1, stronger effect = lower value 1 | S. cerevisiae deletion strains, locus YNR049C, strain mso1, stronger effect = lower value 1.02 | S. cerevisiae deletion strains, locus YNR052C, strain pop2, stronger effect = lower value 1.02 | S. cerevisiae deletion strains, locus YOL006C, strain TOP1, stronger effect = lower value 1.01 | S. cerevisiae deletion strains, locus YOL012C, strain htz1 0.879 | S. cerevisiae deletion strains, locus YOL147C, strain pex11, stronger effect = lower value 1.01 | S. cerevisiae deletion strains, locus YOR001W, strain rrp6, stronger effect = lower value 1.01 | S. cerevisiae deletion strains, locus YOR061W, strain CKA2, stronger effect = lower value 1 | S. cerevisiae deletion strains, locus YOR069W, strain VPS5, stronger effect = lower value 0.998 | S. cerevisiae deletion strains, locus YOR070C, strain gyp1, stronger effect = lower value 0.993 | S. cerevisiae deletion strains, locus YOR080W, strain dia2, stronger effect = lower value 1.01 | S. cerevisiae deletion strains, locus YOR083W, strain WHI5, stronger effect = lower value 1.01 | S. cerevisiae deletion strains, locus YOR106W, strain vam3, stronger effect = lower value 1.02 | S. cerevisiae deletion strains, locus YOR136W, strain idh2, stronger effect = lower value 1.02 | S. cerevisiae deletion strains, locus YOR144C, strain elg1, stronger effect = lower value 1.02 | S. cerevisiae deletion strains, locus YOR184W, strain ser1, stronger effect = lower value 1.02 | S. cerevisiae deletion strains, locus YOR231W, strain MKK1, stronger effect = lower value 0.986 | S. cerevisiae deletion strains, locus YOR265W, strain rbl2, stronger effect = lower value 1.01 | S. cerevisiae deletion strains, locus YOR270C, strain vph1, stronger effect = lower value 0.993 | S. cerevisiae deletion strains, locus YOR290C, strain snf2, stronger effect = lower value 0.987 | S. cerevisiae deletion strains, locus YOR316C, strain cot1, stronger effect = lower value 1.01 | S. cerevisiae deletion strains, locus YPL051W, strain arl3, stronger effect = lower value 1.01 | S. cerevisiae deletion strains, locus YPL055C, strain LGE1, stronger effect = lower value 1.06 | S. cerevisiae deletion strains, locus YPL078C, strain atp4, stronger effect = lower value 0.968 | S. cerevisiae deletion strains, locus YPL106C, strain sse1, stronger effect = lower value 1.05 | S. cerevisiae deletion strains, locus YPL240C, strain hsp82, stronger effect = lower value 0.988 | S. cerevisiae deletion strains, locus YPL241C, strain CIN2, stronger effect = lower value 1.01 | S. cerevisiae deletion strains, locus YPL256C, strain CLN2, stronger effect = lower value 0.961 | S. cerevisiae deletion strains, locus YPR119W, strain clb2, stronger effect = lower value 1.01 | S. cerevisiae deletion strains, locus YPR141C, strain kar3, stronger effect = lower value 1 | S. cerevisiae deletion strains, locus YPR163C, strain tif3, stronger effect = lower value 1.02 | S. cerevisiae deletion strains, locus YPR167C, strain met16, stronger effect = lower value 1.01 | S. cerevisiae deletion strains, strain wtn01, stronger effect = lower value 1.02 | S. cerevisiae strains, strain wild type, stronger effect = lower value 1.01
